FUS suppressor = suppressors of FUS proteinopathy in yeast; S. cerevisiae FUS-expressing, growth rescue, OD600, 24 h; Potency, µM (titrated, usually from 76.6 µM), usual class: activators; hit rate 0.24% among 390,000; AID 1347120;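 further: plate controls were DMSO vehicle for no effect and reference control for full effect; nearly all actives have a fitted effect of over 55% in size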
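S. cerevisiae expressing FUS from galactose induction served as the toxicity model. Growth after 24hr at 30C, read as absorbance at 600 nm, indicates suppression of toxicity; compounds dosed at several concentrations.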
Abeta yeast res = A-beta toxicity reversal in yeast; yeast expressing A-beta42, growth rescue, OD600, 48 h; response scale: 0% DMSO, 100% iron-clioquinol control; Potency, µM (top dose mostly 46.1 µM), most hits filed as activators; hit rate 0.063% among 410,000; further: nearly all actives have a fitted effect of over 55% in size
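Yeast A-beta toxicity model in growth medium with pinned compounds, 48 h at 30 C; growth read as absorbance at 600 nm. Normalized to FeCl3/clioquinol equimolar mix (positive) and DMSO (negative).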
aSyn rescue = inhibitors of alpha-synuclein toxicity in yeast; Yeast expressing alpha-synuclein, growth rescue, BacTiter-Glo, 24 h; Potency, µM (highest dose often 46.1 µM), for inactives: at the top dose growth rescue (activation), hits mostly activators; hit rate 0.14% among 370,000; further: % of control where 0% means no effect; nearly all actives have a fitted effect of over 65% in size
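Galactose-induced alpha-syn yeast (OD600=0.02, raffinose-pregrown) + pinned cpd, 24 hr, 30 deg C; growth by BacTiter-Glo luminescence. Growth restoration scores as activation.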
Mito fusion yeast = inhibitors of mitochondrial division or activators of mitochondrial fusion; S. cerevisiae fusion-defective mutant growth rescue, CellTiterGlo 48 h; Potency, µM (top dose mostly 46.1 µM), inactives show at the highest dose growth rescue (activation), actives largely listed as activators; hit rate 0.23% among 320,000; AID 485298; further: % of control where 0% means no effect; nearly all actives have a fitted effect of over 45% in size
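Compounds are tested for their ability to restore growth of mitochondrial fusion-defective yeast strains at non-permissive 37C in YPEG medium over 48 hours. Viability is quantified by luciferase luminescence.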
TDP43 rescue = rescues yeast growth from TDP-43 toxicity | Potency, µM (series often up to 46.1 µM), inactives show at the highest dose growth rescue (activation), most hits filed as activators | TDP-43 expressing yeast growth rescue, BacTiter-Glo, 24 h | hit rate 1.8% among 410,000; further: % of control where 0% means no effect; nearly all actives have a fitted effect of over 50% in size
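Luminescence from BacTiter-Glo reports growth of TDP-43-expressing yeast after 24 hr at 30 deg C with compound. Cells were raffinose-pregrown to mid-log, then seeded in galactose medium at OD600=0.02.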
* marks the source's active call; other numbers are inactive results; i = inactive; u = inconclusive; x = no result given; ! = a repeat was not active; [ ] = another dose, or the depositor's remark. Sampled rows, rich in hits. Any-hit rate of the full collection: about 2.2%. The call rests on the fitted dose curve; in most records, active means well fitted curve in the direction sought with a large enough effect; inconclusive means small, poorly fitted or top-dose-only effect, or another doubt; inactive means no such curve, though single readings can be large; an effect the other way counts as inactive or inconclusive. Potency means the concentration at half of the fitted maximal effect.

SMILES | FUS suppressor | Abeta yeast res | aSyn rescue | Mito fusion yeast | TDP43 rescue
COc1ccc(CCNS(=O)(=O)c2ccc(N3CCCCS3(=O)=O)cc2)cc1OC | i | i | x | x | u
O=C(NC(=S)Nc1ccccc1Br)C1CCCC1 | i | u | -1.1% | -2.8% | 15.8µM*
CCC1CCCCN1CCCNC(=O)c1ccc2c(c1)N(Cc1ccc(Cl)cc1)C(=O)c1ccccc1S2(=O)=O (configuration not stated) | u | i | x | x | 4.2%
O=C(COC(=O)C1CCCCC1)Nc1ccccc1OC(F)F | i | i | 6.5% | 6.6% | 12.6µM*
O=C(Cc1c(F)cccc1Cl)c1ccc(O)cc1O | i | i | -2.4% | 6.7% | 15.8µM*
CCOC(=O)Cc1csc(NC(=O)COc2ccc3c(c2)CCC3)n1 | i | u | -24.1% | -9.7% | 15.8µM*
Cc1cc(SCC(=O)NC(=O)c2cccn2C)nc2ccccc12 | i | u | 0.6% | -2.7% | 20µM*
Cn1cc(C(N)=O)c2ccccc21 | i | i | -4.4% | -7.9% | 17.5%
CCSc1ccc([C@@H]2[C@@H]3C(=O)N(CC)C(=O)[C@@H]3[C@]3(C(=O)OC)CCCCN23)cc1 | i | i | 29.5% | 10.8% | 25.1µM*
Brc1ccc(CSc2nnc(-c3cnccn3)n2Cc2ccco2)cc1 | x | i | 7.7% | 14.9% | 35.5µM*
CCCCN(CC)CCCNC(=O)c1c(C)oc2ncnc(N3CCOCC3)c12 | i | i | x | x | 16.6%
O=C(c1ccc(F)cc1)n1nc(-c2ccccc2)nc1NCc1ccco1 | i | i | -30.6% | x | 15.7%
C=C(C)CNC(=S)NN=C1c2ccccc2-c2ccccc21 | i | i | -2.8% | -8.6% | 7.9%
O=[N+]([O-])/C=C/c1cn(Cc2ccc(F)cc2)c2ccccc12 | i | i | 8.1% | -23.8% | 12.6µM*
CCOc1ccc(NS(=O)(=O)c2ccc3[nH]cc(C(=O)N4CCCC4)c(=O)c3c2)cc1 | i | i | x | x | 16.0%
O=C(Nc1cccc(C(=O)N2CCCCC2)c1)c1nsc2ccccc12 | i | i | x | x | 35.5µM*
CC(C)N(C(=O)[C@H]1CC(CC(=O)NCCC2=CCCCC2)C(=O)N2CCc3c([nH]c4ccccc34)[C@]12C)C(C)C (some centres not stated) | u | i | u | x | 35.5µM*
Cc1ccc(S(=O)(=O)Cc2ccc(C(=O)N3CCN(c4cccc(C)c4C)CC3)o2)cc1 | u | i | 12.8% | 15.6% | 22.4µM*
C=CCn1c(COc2ccccc2)nc2ccccc21 | i | 20µM* | 13.6% | -9.7% | -10.8%[1.82 µM]
O=C1/C(=C/c2cccs2)CCC/C1=C\c1cccs1 | i | i | -8.1% | 2.0% | 24.8%
O=[N+]([O-])c1ccc2c(c1)/C(=C/c1ccc(C=S)cc1)C=C2 | x | x | 0.8% | x | x
Cc1ccccc1C(=O)NCCCCc1ccccc1 | i | i | -6.3% | -1.8% | -0.6%
Cc1onc(C(=O)N2CCN(c3ccccc3)CC2)c1[N+](=O)[O-] | i | i | -3.1% | 8.4% | u
Cc1ccc(S(=O)(=O)N2O[C@@H](c3ccccc3)C[C@H]2CON2C(C)(C)CCCC2(C)C)cc1 | i | x | x | x | x
CCNC(=S)Nc1ccc2ncoc2c1 | i | i | -6.2% | -0.7% | x
SMILES | FUS suppressor | Abeta yeast res | aSyn rescue | Mito fusion yeast | TDP43 rescue
NC(=O)[C@@H]1CC2(CC(c3cccc(NC(=O)CC(c4ccccc4)c4ccccc4)c3)=NO2)CN1C(=O)c1ccc(Cl)cc1 (some centres not stated) | 28.2µM* | i | -0.1% | u | -9.4%
O=C(COC(=O)/C=C/c1ccc(C(F)(F)F)cc1)NCc1ccco1 | i | i | -5.0% | 1.4% | 17.8µM*
COc1ccccc1CNc1ncnc2c1c(-c1ccccc1)cn2-c1cccc(C)c1 | i | i | x | x | u
C[C@@]12C(=O)Nc3cc(F)c(F)cc3C(=O)N1[C@H]1c3ccccc3OC[C@@H]1[C@@H]2c1ccccc1 | i | i | -11.5% | x | -13.3%
CCC(NC(=S)NCc1ccc(F)cc1)c1ccccc1 (configuration not stated) | i | 11.2µM* | -1.9% | -4.0% | 15.6%
COc1ccc(N/N=C(/C(C)=O)N2CCCc3ccccc32)cc1 | i | i | -2.9% | 11.2% | 20µM*
Cn1c(SCC(N)=O)nc2c([nH]c3ccccc32)c1=O | i | i | x | x | 5.4%
Cn1c(COc2ccccc2)nnc1SCC(=O)Nc1ccc(S(=O)(=O)Nc2nccs2)cc1 | i | x | x | x | x
O=C(CCOc1ccccc1)Nc1nnc(-c2ccc3c(c2)OCCO3)o1 | i | i | 1.0% | 2.0% | -8.1%
O=C(Cc1c(F)cccc1Cl)OCC(=O)N1CCc2ccccc21 | i | i | 6.8% | x | 11.2µM*
COCCN(Cc1cccs1)S(=O)(=O)c1cc(-c2cc(C)no2)ccc1C | i | i | x | x | 35.5µM*
Cc1ccc2c(=O)cc(C(=O)NCc3ccccc3)oc2c1C | i | i | -3.0% | 12.6µM* | 6.0%
COc1cc2nc(NC3CCN(Cc4ccccc4)CC3)nc(N3CCCN(C)CC3)c2cc1OC | x | x | 1.8% | x | x
COc1cccc([C@@H]2Nc3ccc(C(=O)O)cc3[C@@H]3C=CC[C@@H]32)c1OC | u | i | x | -2.3% | 17.8µM*
COc1ccc(CNC(=O)CCCN2C(=O)CSc3c2c(C)nn3-c2ccccc2)c(OC)c1 | i | i | x | x | u
Cc1ccc(C(=O)N/C(=C\c2ccccc2)C(=O)NCc2cccnc2)cc1 | i | i | -7.8% | 5.3% | 2µM*
CC(=O)O[C@]1(C(C)=O)CC[C@H]2[C@@H]3C=C(Cl)C4=CC(=O)[C@@H]5C[C@@H]5[C@]4(C)[C@H]3CC[C@@]21C | i | i | 9.4% | 20.6µM* | 22.8%
N#Cc1nc(Cc2ccccc2)oc1NCc1cccnc1 | i | i | -1.3% | 0.0% | -2.9%
CCCNC(=O)CNC(=S)N(Cc1ccccc1F)C1CCCCC1 | i | i | 13.4% | 24.3% | u
Cc1cccc(-n2nnc(C(=O)NC3CCCc4ccccc43)c2N)c1 (configuration not stated) | i | i | 0.1% | 2.2% | 15.8µM*
Cc1ccc(/C=C/C(=O)c2c(C)nc3ccccn23)cc1 | i | i | -5.6% | 4.9% | u
Cc1ccc(NC(=O)C(=O)NCCc2sc(-c3ccc(Cl)cc3)nc2C)cc1C | i | i | x | x | 9.2%
N#C/C(=C/c1ccccc1[N+](=O)[O-])c1nc(C2CC2)cs1 | x | i | 6.4% | u | u
COc1ccc(C(C)(NC(C)=O)c2nc(-c3ccc(F)c(Cl)c3)cs2)cc1 (configuration not stated) | u | i | 7.1% | x | 35.5µM*

Source: PubChem BioAssay (National Center for Advancing Translational Sciences (NCATS))
